Measured values reported in the antibiotic and cytotoxicity screens of Wong et al. (2023).
The whole screen tested about 39,000 compounds, of which about 500 (1.3%) were called active. The sample as a whole holds a higher share of actives than the screen did.

system: S. aureus RN4220; assay: growth inhibition call (relative growth <= 0.2); details: 50 µM

SMILES | growth inhibition call
CCCNC(=O)N(C)C[C@H]1Oc2cc(-c3ccccc3F)ccc2S(=O)(=O)N([C@@H](C)CO)C[C@H]1C | inactive
CC(C)(C)Cc1ccc(OCCCC(=O)O)c(CC(C)(C)C)c1 | active
O=C1CN(/N=C/c2ccc([N+](=O)[O-])o2)C(=O)N1 | active
Nc1nc(/C(=N/O)C(=O)N[C@@H]2C(=O)N3C(C(=O)O)=C(/C=C4\CCN([C@@H]5CCNC5)C4=O)CS[C@H]23)ns1 | inactive
O=C(N[C@H](c1ccc(F)cc1)c1ccc2ccccc2n1)C1CCN(CCOc2ccc(Cl)cc2Cl)CC1 | inactive
CC(=O)N1[C@H](CO)[C@H](c2ccccc2)[C@H]1CNC(=O)CN1CCOCC1 | inactive
CCCCCOc1ccc([C@H]2C(C(=O)c3ccc4c(c3)OCCO4)=C(O)C(=O)N2Cc2ccco2)cc1 | inactive
O=C(NCC(F)(F)F)[C@H]1[C@H](CO)[C@H]2Cn3c(cccc3=O)[C@@H]1N2C(=O)C1CCC1 | inactive
CNC1C(OC2OC(CO)C(N)C(O)C2O)OC2CC(N)C(OC3C(N)CC(N)C(O)C3O)OC2C1O.O=S(=O)(O)O (stereo not drawn) | active
C[C@H](CO)N1C[C@H](C)[C@H](CN(C)Cc2ccccc2)Oc2ccc(NC(=O)Nc3ccc(C(F)(F)F)cc3)cc2C1=O | active
CCC1OC(=O)C(C)C(OC2CC(C)(OC)C(O)C(C)O2)C(C)C(OC2OC(C)CC(N(C)C)C2O)C(C)(O)CC(C)C2NC(COCCOC)OC(C2C)C1(C)O (stereo not drawn) | active
CCOC(=O)[C@H]1CN(C(C)(C)C)C(=O)C1=O | inactive
C[C@@H]1CN([C@@H](C)CO)C(=O)c2cccc(NC(=O)C3CCCCC3)c2O[C@@H]1CN(C)C(=O)Nc1ccc(C(F)(F)F)cc1 | active
CN(C)[C@@H]1C(=O)C(C(=O)NCN2CCCC2)=C(O)[C@@]2(O)C(O)=C3C(=O)c4c(O)cccc4[C@@](C)(O)[C@H]3C[C@@H]12 | active
Nc1cc(=O)[nH]c(=O)n1Cc1ccccc1 | inactive
O=C(N[C@@H](c1ccc(-c2ccccc2)cc1)c1cnccn1)C1CCN(Cc2cccc(C(F)(F)F)c2)CC1 | inactive
CCCCc1oc2ccc(NS(C)(=O)=O)cc2c1C(=O)c1ccc(OCCCN(CCCC)CCCC)cc1.Cl | inactive
Cc1noc(C[C@@H]2C[C@@H]3CN(S(C)(=O)=O)C[C@@H]3O2)n1 | inactive
O=C(O)C1C(=CCO)OC2CC(=O)N21.[LiH] (stereo not drawn) | active
C[C@@H]1CCCCO[C@@H](CN(C)Cc2ccc(C(=O)Nc3ccccc3N)cc2)[C@@H](C)CN([C@H](C)CO)C(=O)c2cc(NC(=O)C3CCCCC3)ccc2O1 | inactive
O=C(CN1CCOCC1)N[C@H]1CC[C@H](CCNS(=O)(=O)c2ccccc2F)O[C@H]1CO | inactive
C[C@@H]1CN([C@H](C)CO)S(=O)(=O)c2ccc(C#CC(C)(C)O)cc2O[C@H]1CN(C)Cc1ccccc1 | inactive
C[C@H]1CN([C@@H](C)CO)S(=O)(=O)c2ccc(C#CCN(C)C)cc2O[C@@H]1CN(C)C(=O)c1ccccc1F | inactive

SMILES | growth inhibition call
Cc1ccccc1[C@@H](c1ncccc1C)N(C)C(=O)C1CCN(CCOc2ccc(Cl)cc2Cl)CC1 | active
O=c1[nH]c(=O)n(C2CC(O)C(CO)O2)cc1I (stereo not drawn) | inactive
CC(=O)OC1(C(C)=O)CCC2C3CC(C)C4=CC(=O)CCC4(C)C3CCC21C (stereo not drawn) | inactive
COc1nc(N)nc2c1ncn2[C@@H]1O[C@H](CO)[C@@H](O)[C@@H]1O | inactive
CO[C@@H](CN(C)C(=O)Nc1ccc(C(F)(F)F)cc1)[C@H](C)CN(Cc1ccccc1Cl)[C@H](C)CO | inactive
CCCC[P+](CCCC)(CCCC)Cc1ccc(NC(=O)[C@@H](Cc2ccc3ccccc3c2)N=C(NC2CCCCC2)NC2CCCCC2)cc1 | active
COc1ccc(NC(=O)Nc2ccc3c(c2)C(=O)N([C@@H](C)CO)C[C@@H](C)[C@@H](CN(C)S(=O)(=O)c2cn(C)cn2)O3)cc1 | inactive
OC[C@@H]1CCCN1 | inactive
Clc1ccc(C(c2ccc(Cl)cc2)[n+]2ccn(C[C@@H](OCc3ccc(Cl)cc3Cl)c3ccc(Cl)cc3Cl)c2)cc1 | inactive
CN(C)c1cc(NC(=O)CNC(C)(C)C)c(O)c2c1CC1CC3C(N(C)C)C(O)=C(C(N)=O)C(=O)C3(O)C(O)=C1C2=O (stereo not drawn) | inactive
C=CCNC(=O)[C@H]1[C@@H]2C(=O)O[C@@H](c3ccccc3)[C@@H](c3ccccc3)N2[C@@H](c2ccc(O)cc2)[C@]12C(=O)Nc1ccc(C#CC3=CCCCC3)cc12 | inactive
C[C@H]1CN([C@@H](C)CO)C(=O)c2cccc(NC(=O)Nc3ccc4c(c3)OCO4)c2O[C@@H]1CN(C)C(=O)Nc1ccc(C(F)(F)F)cc1 | inactive
CN(C)CC#Cc1ccc([C@H]2[C@@H](CO)N3C(=O)CN(C(=O)c4cccnc4)C[C@H]23)cc1 | inactive
COc1cccc(C#Cc2cnc3c(c2)C(=O)N([C@@H](C)CO)C[C@H](C)[C@@H](CN(C)C(=O)C2CCOCC2)O3)c1 | inactive
C[C@@H]1CN([C@H](C)CO)C(=O)c2cc(NC(=O)Nc3ccc4c(c3)OCO4)ccc2O[C@@H](C)CCCCO[C@@H]1CN(C)C(=O)c1ccccc1 | inactive
COc1ccc(-n2nc(CCC(=O)N(C)O)cc2-c2ccc(Cl)cc2)cc1 | inactive
COc1ccc(S(=O)(=O)Nc2ccc3c(c2)C(=O)N([C@H](C)CO)C[C@@H](C)[C@@H](CN(C)C(=O)C2CCCCC2)OCCCC[C@@H](C)O3)cc1 | inactive
CC(C)NC(=O)N(C)C[C@@H]1Oc2ccc(NC(=O)CCN3CCOCC3)cc2C(=O)N([C@H](C)CO)C[C@@H]1C | inactive
Cc1n[nH]c(=S)[nH]c1=O | inactive
COCCNC(=O)C[C@@H]1CC[C@H]2[C@@H](COC[C@H](O)CN2S(=O)(=O)c2ccccc2C)O1 | inactive
COc1ccc2c3c([nH]c2c1)[C@@H](CO)N(C[C@]13CCN(CC1)Cc1ccc(cc1)F)C(=O)Nc1ccc(cc1)F | active
CCCCc1oc2ccccc2c1C(=O)c1cc(I)c(OCCN(CC)CC)c(I)c1.Cl | inactive
COc1ccc(COC[C@]23N=C4SCc5ccccc5CN4[C@H](c4ccccc4O2)[C@H]3COC(=O)NCCCCCC(=O)NO)cc1 | inactive

SMILES | growth inhibition call
COc1ccc(NC(=O)N(C)C[C@H]2OCCCC[C@H](C)Oc3ccc(NC(=O)NC4CCCCC4)cc3C(=O)N([C@@H](C)CO)C[C@H]2C)cc1 | inactive
C[C@@H]1CN([C@@H](C)CO)C(=O)CCCn2nncc2CO[C@@H]1CN(C)C(=O)Nc1cccc(C(F)(F)F)c1 | inactive
Cc1noc(C)c1NC(=O)Nc1cccc2c1O[C@H](CN(C)Cc1ccc(C(=O)Nc3ccccc3N)cc1)[C@@H](C)CN([C@H](C)CO)C2=O | inactive
C[C@@H]1CN([C@@H](C)CO)C(=O)c2cc(NC(=O)Nc3ccc(C(F)(F)F)cc3)ccc2O[C@@H](C)CCCCO[C@H]1CN(C)Cc1ccc(C(=O)O)cc1 | inactive
C[C@@H]1O[C@@H](O[C@@H]2[C@@H](O)[C@H](OCCc3ccc(O)c(O)c3)O[C@H](COC(=O)/C=C/c3ccc(O)c(O)c3)[C@H]2O)[C@H](O)[C@H](O)[C@H]1O | inactive
CN(C)c1ccc(O)c2c1C[C@@H]1C[C@@H]3[C@@H](N(C)C)C(=O)C(C(N)=O)=C(O)[C@]3(O)C(=O)[C@H]1C2=O | inactive
COc1ccc2c3c([nH]c2c1)[C@H](CO)N(Cc1ccc(cc1)Cl)C[C@]13CN(CCc2ccccc2)C1 | active
C[C@@H]1CN([C@@H](C)CO)C(=O)CCCn2nncc2CO[C@@H]1CN(C)C(=O)Nc1ccc(C(F)(F)F)cc1 | inactive
COc1ccc(NC(=O)N(C)C[C@H]2OCCCC[C@@H](C)Oc3ccc(NC(=O)Nc4ccccc4)cc3C(=O)N([C@H](C)CO)C[C@H]2C)cc1 | inactive
O=C(C[C@H]1CC[C@H]2[C@@H](COC[C@@H](O)CN2C(=O)Nc2cc(Cl)cc(Cl)c2)O1)N1CCOCC1 | inactive
COc1ccc(S(=O)(=O)N(C)C[C@@H]2Oc3ccc(NC(=O)Nc4cccc5ccccc45)cc3C(=O)N([C@@H](C)CO)C[C@@H]2C)cc1 | inactive
C[C@H]1CN([C@@H](C)CO)C(=O)Cc2cc(NC(=O)CCN3CCOCC3)ccc2O[C@@H]1CN(C)C(=O)Nc1ccccc1 | inactive
CO[C@H]1C[C@H](O[C@@H]2/C(C)=C/C[C@@H]3C[C@@H](C[C@]4(CC[C@H](C)[C@@H](C5CCCCC5)O4)O3)OC(=O)[C@@H]3C=C(C)/C(=N/O)[C@H]4OC/C(=C\C=C\[C@@H]2C)[C@]43O)O[C@@H](C)[C@@H]1O | active
COc1ccc(C#Cc2ccc3c(c2)O[C@H](CN(C)C(=O)c2ccccn2)[C@H](C)CN([C@@H](C)CO)S3(=O)=O)cc1 | inactive
C[C@H]1CN([C@@H](C)CO)C(=O)c2cc(NC(=O)Cn3cnnn3)ccc2O[C@H]1CN(C)Cc1ccc(C(=O)Nc2ccccc2N)cc1 | inactive
C[C@@H]1CCCCO[C@@H](CN(C)S(=O)(=O)c2ccc(Cl)cc2)[C@@H](C)CN([C@H](C)CO)C(=O)c2cc(NC(=O)Nc3ccc(C(F)(F)F)cc3)ccc2O1 | inactive
CCCN1C[C@H](C)[C@@H](O)[C@](C)(O)[C@@H](CC)OC(=O)[C@H](C)[C@@H](O[C@H]2C[C@@](C)(OC)[C@@H](O)[C@H](C)O2)[C@H](C)[C@@H](O[C@@H]2O[C@H](C)C[C@H](N(C)C)[C@H]2O)[C@](C)(O)C[C@H]1C | active
CC(C)C#Cc1cnc2c(c1)C(=O)N([C@@H](C)CO)C[C@@H](C)[C@H](CN(C)C(=O)c1ccc3c(c1)OCO3)O2 | inactive
C[C@@H](NC(=O)COc1ccccc1)C(=O)O | inactive
CC1(C)S[C@H]2[C@@H](NC(=O)[C@@H](NC(=O)N3CCN(S(C)(=O)=O)C3=O)c3ccccc3)C(=O)N2[C@@H]1C(=O)O | active
C[C@H](CO)N1C[C@H](C)[C@H](CN(C)C(=O)Nc2cccc(C(F)(F)F)c2)OCc2cnnn2CCCC1=O | active
CN1C(=O)[C@@]2(c3cc(Cl)ccc31)[C@H](C(=O)O)[C@H]1C(=O)O[C@H](c3ccccc3)[C@H](c3ccccc3)N1[C@@H]2c1ccc(F)cc1 | active
